# In PubChem BioAssay (NCI):
# About 79,000 compounds went through this panel and 15% of them were active in at least one assay; those are over-represented in the sample as a whole. Unmarked numbers belong to inactive results. Active and inactive are the calls of the source. Cut-off read from the data, not from the text of the source: active = growth inhibition above about 70%; inactive = the rest.
# Test: NCI Yeast Anticancer Drug Screen. Data for the mgt1 strain (AID 153)
# Settings: S. cerevisiae mgt1 mutant growth inhibition, stronger effect = higher value
# Protocol: Growth inhibition of yeast strains with defined genetic alterations is measured as a screen for potential anti-cancer activity. Selected strains with alterations in DNA damage repair or cell cycle control were exposed to compounds and growth inhibition was measured relative to vehicle treated controls. The strain used in this assay is mgt1
SMILES,growth inhibition (at 1.2 µM),growth inhibition (at 3.7 µM),growth inhibition (at 11.0 µM),growth inhibition (at 33.0 µM),growth inhibition (at 100.0 µM)
CCOC(=O)C1([Se]c2ccccc2)CCCC1=O (stereo not given),-4%,-5%,4%,32%,85% (active)
CC(=O)O/C(=C1\C[C@H]2[C@@H]3CC=C4C[C@@H](OC(C)=O)CC[C@]4(C)[C@H]3CC[C@]2(C)C1=O)C(F)(F)F,1%,0%,1%,1%,3%
O=C1OC2C(O1)C1(Cl)C(Cl)=C(Cl)C2(Cl)C1(Cl)Cl (stereo not given),-4%,-3%,-3%,-6%,-3%
[O-][n+]1c2cccc(O)c2[n+]([O-])c2cccc(O)c21,3%,10%,8%,2%,18%
c1cc2c(cc1C1OC[C@H]3[C@@H](c4ccc5c(c4)OCO5)OC[C@@H]13)OCO2 (stereo not given in full),-4%,-9%,-2%,-5%,-5%
OC(c1ccc(Br)cc1)C(Cl)(Cl)Cl (stereo not given),20%,-1%,5%,89% (active),100% (active)
Cc1c([N+](=O)[O-])oc2ccc3ccccc3c12,-8%,-1%,3%,8%,22%
O=[N+]([O-])c1cc([As](Br)c2ccc(O)c([N+](=O)[O-])c2)ccc1O,28%,88% (active),100% (active),99% (active),99% (active)
